# Article PMC11062922 (Nature Chemical Biology, 2023)
# Where two headings read alike, the source gives them in different places.
# How the values were obtained:
# Parameters in all cases: species or system human, MV4-11 + K-562 + COLO205 + SK-N-BE2 + OVCAR-8
# AKT2 = settings: read-out: apparent Kd, n = 1
# CDK16 = settings: read-out: apparent Kd; compound concentrations:100 nM and 1000 nM (sheet 'Samples'); n = 1
# CDK17 = settings: read-out: apparent Kd; compound concentrations:100 nM and 1000 nM (sheet 'Samples'); n = 1
# CDKL5 = settings: read-out: apparent Kd; compound concentrations:100 nM and 1000 nM (sheet 'Samples'); n = 1
# DJA1 = test system: T1, DJA1; settings: read-out: apparent Kd, n = 1
# T1 construct: gene DNAJA1
# GSK3A = settings: read-out: apparent Kd; compound concentrations:100 nM and 1000 nM (sheet 'Samples'); n = 1
# GSK3B = settings: read-out: apparent Kd; compound concentrations:100 nM and 1000 nM (sheet 'Samples'); n = 1
# JAK2 = settings: read-out: apparent Kd; compound concentrations:100 nM and 1000 nM (sheet 'Samples'); n = 1
# MAPK14 = settings: read-out: apparent Kd; compound concentrations:100 nM and 1000 nM (sheet 'Samples'); n = 1
# PIK3CA = settings: read-out: apparent Kd; compound concentrations:100 nM and 1000 nM (sheet 'Samples'); n = 1
# PIK3CD = settings: read-out: apparent Kd; compound concentrations:100 nM and 1000 nM (sheet 'Samples'); n = 1
# RPS6KA6 = settings: read-out: apparent Kd; compound concentrations:100 nM and 1000 nM (sheet 'Samples'); n = 1
# CDC42 = settings: read-out: apparent Kd; compound concentrations: 100 nM and 1000 nM (sheet 'Samples'), CATDS: 0.22290293584535001; n = 1
# DCTPP1 = settings: read-out: apparent Kd; compound concentrations: 100 nM and 1000 nM (sheet 'Samples'), CATDS: 0.21946869965493901; n = 1
# IRAK4 = settings: read-out: apparent Kd; compound concentrations: 100 nM and 1000 nM (sheet 'Samples'), CATDS: 0.188463756574588; n = 1
# AKT1 = settings: read-out: apparent Kd, n = 1
# HCK = settings: read-out: apparent Kd; compound concentrations:100 nM and 1000 nM (sheet 'Samples'); n = 1
# MAP2K2 = settings: read-out: apparent Kd, n = 1
# NQO1 = settings: read-out: apparent Kd, n = 1
# RET = settings: read-out: apparent Kd; compound concentrations:100 nM and 1000 nM (sheet 'Samples'); n = 1
# TP53RK = settings: read-out: apparent Kd; compound concentrations:100 nM and 1000 nM (sheet 'Samples'); n = 1
# YES1 = settings: read-out: apparent Kd; compound concentrations:100 nM and 1000 nM (sheet 'Samples'); n = 1
# AKT3 = settings: read-out: apparent Kd; compound concentrations: 100 nM and 1000 nM (sheet 'Samples'), CATDS: 0.150950387905983; n = 1
# MYLK3 = settings: read-out: apparent Kd; compound concentrations: 100 nM and 1000 nM (sheet 'Samples'), CATDS: 0.56668098220649099; n = 1
# RIOK2 = settings: read-out: apparent Kd; compound concentrations: 100 nM and 1000 nM (sheet 'Samples'), CATDS: 0.13311346938063801; n = 1
# MAP2K1 = settings: read-out: apparent Kd; compound concentrations: 100 nM and 1000 nM (sheet 'Samples'), CATDS: 9.8973729248026707E-2; n = 1
# NCL = settings: read-out: apparent Kd; compound concentrations: 100 nM and 1000 nM (sheet 'Samples'), CATDS: 0.116162101404393; n = 1
# PIK3C3 = settings: read-out: apparent Kd; compound concentrations: 100 nM and 1000 nM (sheet 'Samples'), CATDS: 0.115592517664726; n = 1
# PIK3CB = settings: read-out: apparent Kd; compound concentrations: 100 nM and 1000 nM (sheet 'Samples'), CATDS: 0.13740958062808101; n = 1
# PYGL = settings: read-out: apparent Kd; compound concentrations: 100 nM and 1000 nM (sheet 'Samples'), CATDS: 9.7642966529981307E-2; n = 1
# TAOK3 = settings: read-out: apparent Kd; compound concentrations: 100 nM and 1000 nM (sheet 'Samples'), CATDS: 0.106339903242866; n = 1
# AGPS = settings: read-out: apparent Kd; compound concentrations:100 nM and 1000 nM (sheet 'Samples'); n = 1
# COX5A = settings: read-out: apparent Kd; compound concentrations:100 nM and 1000 nM (sheet 'Samples'); n = 1
# TGFBR1 = settings: read-out: apparent Kd; compound concentrations:100 nM and 1000 nM (sheet 'Samples'); n = 1
# [1] = compound concentrations:100 nM and 1000 nM (sheet 'Samples')
smiles,measurement,setting,value
CN1CCC(C(=O)Nc2n[nH]c3nnc(-c4ccccc4)cc23)CC1.Cl [SB-678557-A],potency estimated from few doses,AKT2; [1],2390 nM
same,potency estimated from few doses,CDK16,1070 nM
same,potency estimated from few doses,CDK17,1910 nM
same,potency estimated from few doses,CDKL5,75.2 nM
same,potency estimated from few doses,DJA1; [1],1840 nM
same,potency estimated from few doses,GSK3A,3.32 nM
same,potency estimated from few doses,GSK3B,8.23 nM
same,potency estimated from few doses,JAK2,721 nM
same,potency estimated from few doses,MAPK14,1690 nM
same,potency estimated from few doses,PIK3CA,183 nM
same,potency estimated from few doses,PIK3CD,173 nM
same,potency estimated from few doses,RPS6KA6,1150 nM
O=C1N=C(N[C@H](CO)Cc2ccccc2)S/C1=C\c1ccc2ncccc2c1 [RO4503319-000],potency estimated from few doses,"AKT2; compound concentrations: 100 nM and 1000 nM (sheet 'Samples'), CATDS: 0.16502460627676999",2470 nM
same,potency estimated from few doses,CDC42,1290 nM
same,potency estimated from few doses,DCTPP1,1330 nM
same,potency estimated from few doses,"DJA1; compound concentrations: 100 nM and 1000 nM (sheet 'Samples'), CATDS: 0.217792726025238",1350 nM
same,potency estimated from few doses,IRAK4,1810 nM
C=CC(=O)Nc1cc(-c2nn(C3CCC(N4CCN(C(C)=O)CC4)CC3)c3ncnc(N)c23)ccc1Oc1ccccc1 (stereo not shown) [TX-85-1],potency estimated from few doses,AKT1; [1],2280 nM
same,potency estimated from few doses,AKT2; [1],2250 nM
same,potency estimated from few doses,HCK,799 nM
same,potency estimated from few doses,MAP2K2; [1],1550 nM
same,potency estimated from few doses,NQO1; [1],1480 nM
same,potency estimated from few doses,RET,712 nM
same,potency estimated from few doses,TP53RK,1620 nM
same,potency estimated from few doses,YES1,918 nM
COc1cc2ncn(-c3cc(OCCc4ccccc4)c(C(N)=O)s3)c2cc1OC [GSK204925A],potency estimated from few doses,"AKT2; compound concentrations: 100 nM and 1000 nM (sheet 'Samples'), CATDS: 0.131386999232284",2300 nM
same,potency estimated from few doses,AKT3,1570 nM
same,potency estimated from few doses,"MAP2K2; compound concentrations: 100 nM and 1000 nM (sheet 'Samples'), CATDS: 0.14753696988114701",1660 nM
same,potency estimated from few doses,MYLK3,137 nM
same,potency estimated from few doses,"NQO1; compound concentrations: 100 nM and 1000 nM (sheet 'Samples'), CATDS: 0.17515611913919399",1100 nM
same,potency estimated from few doses,RIOK2,2210 nM
Cc1nc(Nc2cnn(C3CCNCC3)c2)nc2c1N(C)C(=O)c1cc3ccccc3cc1N2C [HTH-01-015],potency estimated from few doses,"AKT1; compound concentrations: 100 nM and 1000 nM (sheet 'Samples'), CATDS: 0.123501580073808",1310 nM
same,potency estimated from few doses,"AKT2; compound concentrations: 100 nM and 1000 nM (sheet 'Samples'), CATDS: 0.10314044451286999",1870 nM
same,potency estimated from few doses,MAP2K1,2060 nM
same,potency estimated from few doses,"MAP2K2; compound concentrations: 100 nM and 1000 nM (sheet 'Samples'), CATDS: 0.112091584059978",1580 nM
same,potency estimated from few doses,NCL,1470 nM
same,potency estimated from few doses,PIK3C3,1480 nM
same,potency estimated from few doses,PIK3CB,1080 nM
same,potency estimated from few doses,PYGL,2120 nM
same,potency estimated from few doses,TAOK3,1760 nM
Fc1ccc(-c2cc(-c3c[nH]nc3-c3ccccn3)ccn2)cc1 [GW680975X],potency estimated from few doses,AGPS,1790 nM
same,potency estimated from few doses,COX5A,132 nM
same,potency estimated from few doses,TGFBR1,960 nM
